Screening data as filed in PubChem BioAssay.
Compounds with a hit are over-represented: about 18% of the library has one in this group of screens.
TDP1 cell noCPT – qHTS for Inhibitors of human tyrosyl-DNA phosphodiesterase 1 (TDP1): qHTS in cells in absence of CPT. DT40 Tdp1-/- hTDP1 cells, no CPT, ATP luminescence, 48 h. Potency, µM (titrated, usually from 46.2 µM), for the others: at the highest dose activity change, negative = growth inhibition, actives largely listed as inhibitors. 15% of 420,000 active; also: potency is read from the fitted curve at half-maximal effect; % is scaled to controls: 0 for no effect and ±100 for the full control effect; nearly all actives have a fitted effect of over 55% in size
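Luminescent ATP content (CellTiter-Glo) served as the growth readout. Knockout chicken DT40 cells expressing human TDP1 were exposed to compounds without camptothecin for a minimum 48 hr at 37 °C.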
DT40 TDP1 CPT – qHTS for Inhibitors of human tyrosyl-DNA phosphodiesterase 1 (TDP1): qHTS in cells in presence of CPT; chicken DT40 Tdp1-/-;hTDP1 cells + 20 nM CPT, ATP luminescence, 48 h; 12% of 420,000 active; Potency, µM (series often up to 46.2 µM), for inactives: top-dose activity change, negative = growth inhibition, actives largely listed as inhibitors; AID 686979, 2013; also: potency is read from the fitted curve at half-maximal effect; % is scaled to controls: 0 for no effect and ±100 for the full control effect; nearly all actives have a fitted effect of over 55% in size
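Chicken DT40 Tdp1-/- cells stably complemented with human TDP1 were seeded at 400 cells/well in medium containing 20 nM camptothecin, exposed to pin-transferred compounds, and grown at 37 °C for at least 48 hr. Viability was read as ATP luminescence.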
TGFb SMAD3 inh – qHTS for Inhibitors of TGF-b | Potency, µM (series often up to 46.1 µM), without a hit: at the top dose activity, negative = inhibition, most hits filed as inhibitors | HepG2 CAGA-GFP TGF-b/SMAD3 reporter, GFP fluorescence, 18 h; TGF-beta stimulated, 500 pg/mL final | 1.2% of 410,000 active; also: potency is read from the fitted curve at half-maximal effect; % is scaled to controls: 0 for no effect and ±100 for the full control effect; nearly all actives have a fitted effect of over 65% in size
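GFP signal (ex488/em500-530) from TGF-beta-stimulated HEPG2 CAGA-GFP cells, 500 pg/mL final, 18 h at 37 degrees C in DMEM plus 1% FBS, normalized to unstimulated and DMSO-stimulated controls.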
IL1B secr inh – qHTS for Inhibitors of Inflammasome Signaling: IL-1-beta AlphaLISA Primary Screen. AID 743279, 2014. 4.7% of 360,000 active. activity change, % at 57.5 µM. THP-1 LPS/ATP IL-1B secretion, AlphaLISA, 16 h; active compounds read low; in the data active = activity change below about -50%; inconclusive = mostly about -30% to -49%; also: % is scaled to controls: 0 for no effect and ±100 for the full control effect
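Secreted IL-1B measured by AlphaLISA bead assay after 16 h compound exposure of THP-1 cells; compounds (final up to 57.5 uM) added 1 h before LPS (250 ng/mL) and ATP (1.25 mM) stimulation; lower signal means less secretion.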
TDP1 inh – qHTS Assay for Inhibitors of Tyrosyl-DNA Phosphodiesterase (TDP1) | Potency, µM (titrated, usually from 130 µM), inactives show top-dose activity change, negative = inhibition, actives largely listed as inhibitors | recombinant TDP1, AlphaScreen DNA substrate cleavage | 0.28% of 350,000 active; also: potency is read from the fitted curve at half-maximal effect; % is scaled to controls: 0 for no effect and ±100 for the full control effect; nearly all actives have a fitted effect of over 40% in size
Target sequence (Q9NUW8 whole entry, looked up): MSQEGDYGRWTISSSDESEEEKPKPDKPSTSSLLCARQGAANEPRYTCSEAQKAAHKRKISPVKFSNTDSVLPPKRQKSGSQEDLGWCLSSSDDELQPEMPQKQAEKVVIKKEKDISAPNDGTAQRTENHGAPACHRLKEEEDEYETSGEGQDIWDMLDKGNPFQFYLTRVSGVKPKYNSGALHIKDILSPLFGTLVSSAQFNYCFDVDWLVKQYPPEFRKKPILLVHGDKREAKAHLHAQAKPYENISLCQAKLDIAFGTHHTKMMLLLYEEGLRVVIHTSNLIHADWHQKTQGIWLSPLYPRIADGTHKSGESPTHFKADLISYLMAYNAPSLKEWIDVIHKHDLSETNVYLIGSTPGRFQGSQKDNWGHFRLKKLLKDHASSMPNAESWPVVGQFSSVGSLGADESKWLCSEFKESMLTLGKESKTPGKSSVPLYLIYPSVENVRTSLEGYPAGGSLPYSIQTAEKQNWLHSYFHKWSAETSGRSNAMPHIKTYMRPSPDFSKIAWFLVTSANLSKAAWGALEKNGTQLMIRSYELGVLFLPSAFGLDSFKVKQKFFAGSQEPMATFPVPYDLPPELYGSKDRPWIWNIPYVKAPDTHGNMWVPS
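Enzyme-compound mixtures sat 15 min at room temperature, followed by a 5 min reaction with 15 nM final substrate and 10 min with AlphaScreen beads. Recombinant human Tdp1 was used at 1 nM final.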
HepG2 tox – qHTS for Inhibitors of TGF-b: Cytotox Counterscreen; 0.76% of 410,000 active; HepG2 CAGA-GFP viability, ATP luminescence, 18 h; Potency, µM (doses to about 46.1 µM), without a hit: top-dose activity change, negative = cytotoxicity, most hits filed as cytotoxic; also: potency is read from the fitted curve at half-maximal effect
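CellTiter-Glo luminescence gave cytotoxicity after 18 hours at 37 degrees C. The cells were HepG2 CAGA-GFP in 1% FBS DMEM, stimulated with 500 pg/mL TGF-beta after compound addition. %Activity was normalised to no-cell wells (complete cell-killing) and DMSO (no toxicity), and curves were fitted and classified.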
An asterisk follows results filed as active; i = inactive; ? = inconclusive; · = no result shown; [ ] = another dose, or the depositor's remark. Unless noted, calls follow the shape of the dose curve; as a rule, active = well fitted curve in the direction sought with a large enough effect; inconclusive = small, poorly fitted or top-dose-only effect, or another doubt; inactive = no such curve, though single readings can be large; an effect the other way counts as inactive or inconclusive.

SMILES | TDP1 cell noCPT | DT40 TDP1 CPT | TGFb SMAD3 inh | IL1B secr inh | TDP1 inh | HepG2 tox
Cc1cccc(C(=O)Nc2ccc(NC(=O)c3ccccc3)cc2)c1 | ? | ? | -2% | -58* | · | -2%
Cc1cccc(-n2ncc3c2CCCC3NC(=O)c2ccncc2)c1C (centres undefined) | 0.23µM* | -7% | 1% | 18 | · | -3%
COc1ccc(-c2cc(=O)oc3c4c(ccc23)OCN(Cc2cccc(OC)c2)C4)cc1 | 16µM* | 10µM* | 17% | · | -1% | -16%
Cc1ccc(OCC(=O)NNC(=O)C2CSC3(C)CCC(=O)N23)cc1C (centres undefined) | 5% | 5% | -7% | -3 | 0% | -13%
Cc1nnc(N/N=C\c2ccc(-c3ccccc3[N+](=O)[O-])o2)n1N | ? | ? | 8.9µM* | 103 | 7% | -106%
CC(C)NC(=O)c1csc(COCCO)n1 | -10% | -19% | -1% | -7 | · | -3%
CN(CC(=O)Nc1c(Cl)cccc1Cl)C(=O)C1=COCCO1 | -14% | 4% | 16% | 1 | -12% | 0%
NC(=Nc1ccccc1)N(c1ccccc1)c1ccccc1 | 13µM* | ? | 26% | 6 | · | 2%
O=C1NC(Cc2ccccc2)c2nc3ccc(F)cc3c(=O)n2-c2ccccc21 (centres undefined) | · | · | · | · | -1% | ·
O=C(O)COc1ccc2ccccc2c1 | · | · | · | · | 10% | ·
CC[C@@H]1OC(=O)[C@H](C)[C@H](O[C@@H]2C[C@](C)(OC)[C@H](O)[C@H](C)O2)[C@H](C)[C@H](O[C@@H]2O[C@@H](C)C[C@@H](N(C)C)[C@@H]2O)[C@](C)(O)C[C@H](C)C(=NOCOCCOC)[C@H](C)[C@H](O)[C@]1(C)O | · | · | · | · | 7%[56.1 µM] | ·
CCOC(=O)[C@H]1[C@H]2COc3ccc(Cl)cc3[C@@H]2N2C(=O)c3cc(Br)ccc3NC(=O)[C@@]12C | 21µM* | 16µM* | ? | ? | 0% | -28%
CC(C)c1ccc(OCC(=O)Nc2c(Cl)ccc3nsnc23)cc1 | -26% | -29% | 24% | · | 5% | 0%
CCCCN(CCCC)S(=O)(=O)c1ccc(C(=O)Nc2nnc(CSC)o2)cc1 | 9.2µM* | 15µM* | ? | 63 | 12% | -29%
O=C(O)CSCC(=O)Nc1ccccc1SCCS(=O)(=O)c1ccc(Cl)cc1 | 0% | -1% | 6% | -19 | · | -3%
Cc1ccc(S(=O)(=O)N2CCN(C(=O)[C@H](Cc3ccccc3)NC(=O)c3ccco3)CC2)cc1 | ? | ? | -26% | 11 | · | 1%
Cc1ccc2cc(CNCc3cccc4ccccc34)c(N3CCC(O)CC3)nc2c1 | -29% | -2%[9.04 µM] | · | · | · | ·
Cc1ccc(CN2CC(C(=O)NNC(=O)c3ccc(F)cc3)CC2=O)cc1 (centres undefined) | -4% | 2% | -4% | -5 | -6% | 13%
CCOc1cccc(-c2nc3c(s2)CCc2onc(-c4cccc([N+](=O)[O-])c4)c2-3)c1 | -15% | ? | 5% | -8 | 2% | -2%
Oc1ccccc1C1SC(c2ccccc2O)SC(c2ccccc2O)S1 (centres undefined) | ? | ? | ? | -89* | · | 22µM*
CCN1CCN(C(=O)Cn2ncc3c4ccccc4n(Cc4ccccc4F)c3c2=O)CC1 | 18µM* | 15µM* | -1% | · | 8% | 0%
CCOC(=O)N1CCN(/[N+]([O-])=N/OCOC)CC1 | · | · | -5% | · | · | 2%
COc1ccccc1N1CCN(c2nc(CNC(=O)C3CCOC(C)(C)C3)nc3ccccc23)CC1 (centres undefined) | 16µM* | ? | · | · | · | ·
COc1ccccc1OCC(=O)N(Cc1nc(-c2ccccc2)no1)C1CCCCC1 | 21µM* | 23µM* | -4% | -10 | 11% | 7%
CC(C)(C)c1ccc(C(=O)CC(Sc2ccc(Cl)cc2)C(=O)O)cc1 (centres undefined) | 4.1µM* | 3.3µM* | ? | -97* | 0% | 16µM*
SMILES | TDP1 cell noCPT | DT40 TDP1 CPT | TGFb SMAD3 inh | IL1B secr inh | TDP1 inh | HepG2 tox
Cc1cccc(NC(=S)N/N=C/c2c[nH]c3ccccc23)c1 | 2.6µM* | 2.6µM* | ? | -23 | 11% | -33%
N#CCSc1ccc(-c2nc3ccccc3[nH]2)cn1 | 23µM* | ? | 0% | ? | 2% | -34%
CCN(CC)c1ccc(N=Cc2c(C)[nH]c3ccccc23)cc1 | 9.2µM* | 6.5µM* | 11µM* | 23 | 10% | 2.8µM*
Cc1ccc2c(c1)-c1nc(-c3ccc4c(c3)NC(=O)CO4)cc(-c3ccc(Cl)cc3)c1CO2 | 1.3µM* | 1.5µM* | ? | · | 2% | 2%
NC(=O)COc1ccc(C(=O)/C=C2/C(=O)Nc3ccccc32)cc1 | 2.9µM* | 7.3µM* | ? | -100* | · | -27%
CCOc1ccc(N2CC(NC(=O)c3ccc(Cl)cc3)CC2=O)cc1 (centres undefined) | ? | ? | 0% | · | -3% | 2%
COc1cccc(NC(=O)CN2C(=O)NC(c3ccccc3)(c3ccccc3)C2=O)c1 | ? | 20% | -11% | -22 | -21% | -20%
Cc1noc(C)c1-c1ccc2ncnc(NC3CC3)c2c1 | 21µM* | ? | · | · | · | ·
COc1cc(CNc2ccc(CNc3ncn[nH]3)cc2)ccc1OCC(=O)NC(C)(C)C | 16µM* | ? | -27% | -3 | 8% | -13%
Cc1ccccc1CSc1ncc(CO)n1Cc1ccc(F)cc1 | ? | 18µM* | -20% | · | 8% | -28%
O=C(CSCc1cnn(-c2ccccc2)c1-n1cccc1)NCc1cccnc1 | ? | ? | -5% | -22 | -5% | -14%
CC1(C)O[C@H]2[C@@H](O1)[C@@H](C(=O)Nc1cc(F)ccc1F)O[C@@H]1OC(C)(C)O[C@@H]12 | -6% | -7% | 2% | · | 8% | -4%
COc1ncc2nc(-c3cc(F)cc(F)c3)c(=O)n(C)c2n1 | 5% | 4% | · | · | · | ·
